Measured values from PubChem BioAssay AID1531 (NMMLSC, 2009).
Out of some 290,000 compounds screened, about 3,300 (1.1%) were called active. Only a selection was taken, and actives are over-represented in it overall. A number with no mark means an inactive call. No stated cut-off is given here; in the data, active means binding response below about 67% or above about 130%; inconclusive means no clear call, values can overlap the other calls; inactive means in between.

These molecules were tested against Mitogen-activated protein kinase kinase kinase 2 (Homo sapiens) (UniProt Q9Y2U5) (assay: wildtype MEKK2 PB1-MEK5 interaction, increase or decrease – biochemical, multiplex bead flow cytometry, Alexa488-MEK5, primary screen (AID 1531)). Details: Alexa488-MEK5 binding to MEKK2 WT, at 10 µM, actives lie on both sides.

| Compound | binding response (% of control) |
| --- | --- |
| CCOc1ccc(NC(=O)Nc2ccc(N(C)C(C)=O)cc2)cc1 | 97% |
| CCC1CCCCN1CCCNC(=O)C1CCC(Cn2c(=O)[nH]c3ccccc3c2=O)CC1 (centres undefined) | 110% |
| CCCCN1C(N)=NC[C@@H]1Cc1ccccc1 | 100% |
| O=C(CN(Cc1ccccc1)C(=O)CCC(=O)Nc1ccccn1)NCCc1ccccc1 | 107% |
| O=S(=O)(c1ccccc1)c1nc(Cc2ccccc2)oc1N1CCOCC1 | 102% |
| O=C1CC2(CCCC2)Oc2ccc(Cl)cc21 | 109% |
| O=C(Nc1cccc(-c2cccc(Cl)c2)c1)C1CCN(C2CCC2)CC1 | 151% (active) |
| N#CCc1c(C#N)c(N)nc(N2CCCC2)c1C#N | 107% |
| Clc1cccc(N=C2NN=C(c3ccc4c(c3)OCCO4)CS2)c1 | 97% |
| S=C(NCc1ccc(Cl)cc1)NC12CC3CC(CC(C3)C1)C2 | 160% (active) |
| CSc1ccc(S(=O)(=O)N2CCC(C(=O)NCc3ccncc3)CC2)cc1 | 105% |
| Cc1ccc(C)c(CN2CCC(CNC(=O)Nc3ccc(C)c(F)c3)CC2)c1 | 150% (active) |
| CCOc1ccc(S(=O)(=O)N(CC(=O)O)c2ccccc2)cc1 | 6% [inhibitor] (active) |
| COCCNC(=S)Nc1cc(S(=O)(=O)N2CCOCC2)ccc1N1CCCCC1 | 103% |
| C#CCOCCOCCOCCNc1nc(N2CCN(C(=O)C([C@@H](C)CC)n3cc(C(N)COC(=O)C(F)(F)F)nn3)CC2)nc(N2CCN(C(=O)[C@H](Cc3ccc(O)cc3)n3cc(C(N)[C@H](C)CC)nn3)CC2)n1 (some centres undefined) | 120% |
| CC(=O)c1cccc(NC(=O)CN2C(=O)c3cccnc3Oc3ccc(Cl)cc32)c1 | 68% [inhibitor] (active) |
| O=C(Nc1ccc(Cl)c(Cl)c1)c1ccccc1NC(=O)C1CC=CCC1C(=O)O (centres undefined) | 104% |
| O=C(c1ccc(Cl)cc1)n1cnc2ccccc21 | 106% |
| O=C(c1ccccc1)c1ccc(C(=O)N2CCN(c3ccccc3)CC2)cc1 | 102% |
| COCCCN1C(=O)c2ccc(C(=O)OCC(=O)NCc3ccccc3OC)cc2C1=O | 101% |
| CN1CCC(CN)(N2CCN(c3ccccc3)CC2)CC1 | 146% (active) |
| Fc1ccccc1COc1cccc2cccnc12 | 110% |

| Compound | binding response (% of control) |
| --- | --- |
| CC(C)C(C)NC(=O)COc1ncnc2ccccc12 (centres undefined) | 105% |
| CCn1cc(CN2CCC(C(=O)Nc3cccc(-c4cccc(Cl)c4)c3)CC2)c(C)n1 | 166% (active) |
| CCCc1nnc(SCC(=O)N2C(C)CCCC2C)n1CC (centres undefined) | 812% (active) |
| CCOC(=O)c1ccc(NC(=O)c2c(N)n(C)c(=O)[nH]c2=O)cc1 | 98% |
| CCOC(=O)C1CCN(c2ccc(C(=O)O)cc2[N+](=O)[O-])CC1 | 101% |
| CCOC(=O)c1ccc2[nH]c3c(c2c1)CCCC3NC=O (centres undefined) | 97% |
| Cc1cc(C)cc(OCC(=O)NCc2cc(C)nc3ccccc23)c1 | 103% |
| CCOc1ccc(/C=C2\SC(=S)N(NC(=O)c3ccncc3)C2=O)cc1OC | 95% |
| S=C(NCc1ccc(Cl)cc1)NC1CCCCC1 | 106% |
| O=C(CN1CCOc2ccccc21)N1CCC(Cc2ccccc2)CC1 | 107% |
| O=C(NCc1ccccc1Cl)C1CCN(c2ncnc3c2nc2n3CCCCC2)CC1 | 102% |
| Cc1ccc(C(=O)NCCN2CCOCC2)cc1C | 99% |
| COc1ccccc1NC(=O)CN(c1ccccc1OC)S(=O)(=O)c1ccccc1 | 99% |
| NC(N)=N/N=C/c1ccc(OCc2ccc(Cl)cc2Cl)cc1 | 213% (active) |
| C#CCOc1ccc(/C=C2/C(=O)ON=C2C)cc1OCC | 107% |
| Cc1ccc2c(c1)N(CC(=O)NCCCN1CCCCC1)C(=O)c1cccnc1O2 | 106% |
| COc1ccc2c(c1)c(C(=O)N/N=C/c1cccs1)c(C)n2C | 99% |
| Cc1nn(-c2ccccc2)c(C)c1NC(=O)COc1ccc(Cl)cc1Cl | 103% |
| CCOC(=O)Cc1csc(NC(=O)CSc2nc(C)cc(=O)[nH]2)n1 | 61% [inhibitor] (active) |
| O=C(NCc1ccccc1)c1onc(CSc2ccncc2)c1C(=O)NCc1ccccc1 | 104% |
| Cc1ccc(CNC(=O)c2ccc3c(c2)S(=O)(=O)c2ccccc2C3=O)cc1 | 111% |
| Cc1cccc(CN2CCC(CNC(=O)Nc3ccc(F)c(Cl)c3)CC2)c1 | 139% (active) |

| Compound | binding response (% of control) |
| --- | --- |
| Cc1cccc(OCC(O)CN2CCN(S(=O)(=O)c3ccc(C)cc3C)CC2)c1 (centres undefined) | 95% |
| COc1ccc(CN2[C@@H](CC(=O)O)c3cc(F)ccc3S2(=O)=O)cc1 | 84% |
| CCN(CC)c1ccc(/C=N/NC(=O)CNC(=O)c2cccs2)cc1 | 92% |
| S=C(NCCCc1ccccc1)Nc1ccc(Br)cc1 | 100% |
| CN1CCN(/N=C/c2ccc(-c3ccc([N+](=O)[O-])cc3)o2)CC1 | 103% |
| Cc1ccc(C(C)C)cc1OCC(=O)Nc1ccccc1N1CCCC1 | 100% |
| Cn1c(SCC(=O)N2CCCC2)nnc1-c1ccc2c(c1)OCO2 | 105% |
| CCCC/S(C)=N/S(=O)(=O)c1ccc(C)cc1 (centres undefined) | 102% |
| O=C(NCCN1CCOCC1)c1ccc2c(c1)N(Cc1ccc(Cl)cc1)CCS2 | 104% |
| O=C(Cc1cccs1)Nc1cccc(-c2nc3ccccc3[nH]2)c1 | 95% |
| CCc1ccc(NC(=O)Nc2ccncc2)cc1 | 107% |
| Cc1ccccc1Cn1c(=O)[nH]c2ccccc21 | 48% |
| CCN1/C(=C\c2ccc3ccccc3[n+]2CC)Sc2cc(C)ccc21 | 20% [inhibitor] (active) |
| COc1ccc(CCNC(=O)C2CCCN(S(=O)(=O)c3ccc(OC)cc3)C2)cc1 (centres undefined) | 94% |
| CC(C)(C)NC(=O)Cn1cnc([N+](=O)[O-])n1 | 2% [inhibitor] (active) |
| C=CC1=C(C(=O)O)N2C(=O)[C@@H](NC(=O)/C(=N/OCC(=O)O)c3csc(N)n3)[C@H]2SC1 | 98% |
| CCC(C)(C)NC(=O)C1c2ccccc2Oc2ccccc21 | 97% |
| COc1ccccc1N1N=C(c2cccs2)CC1c1ccccc1 (centres undefined) | 93% |
| COC(C[C@@H](O)C[C@@H](O)[C@H](C)OCc1ccccc1)OC | 97% |
| Cc1noc(C)c1S(=O)(=O)N(C)Cc1ccccc1 | 5% [inhibitor] (active) |
